Measured values from PubChem BioAssay (NCI).
About 79,000 compounds went through this panel and 15% of them were active in at least one assay; those are over-represented in the sample as a whole. Active and inactive are the calls of the source. Rule as the data show it: active = growth inhibition above about 70%; inactive = the rest.

Key:
[1] = NCI Yeast Anticancer Drug Screen. Data for the wt1 strain (AID 149);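 also: 0% = growth of vehicle-treated wt1 cultures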; conditions: S. cerevisiae wt1 strain (SPY 50644) growth inhibition, active compounds read high
Procedure, shortened: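 Measured: growth of wt1 yeast under compound versus vehicle treatment, reported as inhibition.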

[2] = NCI Yeast Anticancer Drug Screen. Data for the rad50EPP+ strain (AID 151);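 also: 0% = growth of vehicle-treated control cultures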; conditions: S. cerevisiae rad50 mutant strain, active compounds read high
Procedure, shortened: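 Compounds were applied to the rad50EPP+ yeast strain, which bears a defined DNA repair alteration, and growth inhibition was determined relative to vehicle-treated cultures.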

[3] = NCI Yeast Anticancer Drug Screen. Data for the mgt1 strain (AID 153); conditions: S. cerevisiae mgt1 mutant growth inhibition, active compounds read high
Procedure, shortened: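 Strain: mgt1 yeast, one of a set carrying defined DNA damage repair or cell cycle control alterations. Compound-treated growth compared with vehicle.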

[4] = NCI Yeast Anticancer Drug Screen. Data for the rad50 strain (AID 155);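 also: 0% = growth of vehicle-only cultures of the same strain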; conditions: S. cerevisiae rad50 strain growth inhibition, active compounds read high
Procedure, shortened: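 Growth of the mutant yeast was measured after compound exposure and referenced to vehicle-treated cultures.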

[5] = NCI Yeast Anticancer Drug Screen. Data for the mec2-1 strain (AID 157); conditions: S. cerevisiae mec2-1 strain, active compounds read high
Procedure, shortened: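 Strain: mec2-1 (DNA repair/cell cycle alteration). Compound exposure, then growth measured; inhibition expressed relative to vehicle.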

[6] = NCI Yeast Anticancer Drug Screen. Data for the rad14 strain (AID 159);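 also: 0% = growth of vehicle-treated control cultures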; conditions: S. cerevisiae rad14 strain growth inhibition, active compounds read high
Procedure, shortened: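 Here, inhibition of yeast growth was measured after compound exposure, using a strain with a genetic defect in DNA damage repair and vehicle-treated cultures as the reference.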

[7] = NCI Yeast Anticancer Drug Screen. Data for the sgs1 mgt1 strain (AID 161);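 also: 0% = growth of cultures given vehicle only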; conditions: S. cerevisiae sgs1 mgt1 strain, active compounds read high
Procedure, shortened: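 Genetically altered yeast, compound exposure, growth inhibition relative to vehicle.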

[8] = NCI Yeast Anticancer Drug Screen. Data for the cln2 rad14 strain (AID 165);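 also: 0% = growth equal to vehicle treated cultures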; conditions: S. cerevisiae cln2 rad14 strain, active compounds read high
Procedure, shortened: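 Compounds are applied to the cln2 rad14 yeast strain, and growth is then compared with that of vehicle-treated cultures to give inhibition.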

[9] = NCI Yeast Anticancer Drug Screen. Data for the bub3 strain (AID 167); conditions: S. cerevisiae bub3 mutant strain, active compounds read high
Procedure, shortened: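 Whole-cell yeast assay. The mutant strain was incubated with compounds, and growth inhibition was determined by comparison with vehicle-treated cells.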

[10] = NCI Yeast Anticancer Drug Screen. Data for the wt2 strain (AID 169);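 also: 0% = growth of vehicle-treated yeast cultures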; conditions: S. cerevisiae wt2 strain growth inhibition, active compounds read high
Procedure, shortened: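 This strain belongs to a panel of yeast strains with defined genetic alterations in DNA damage repair or cell cycle control. Compounds are applied, and growth inhibition is measured against vehicle-treated cultures.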

[11] = NCI Yeast Anticancer Drug Screen. Data for the mlh1 strain (AID 171);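 also: 0% = growth of vehicle-treated control cultures of the same strain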; conditions: S. cerevisiae mlh1 strain growth inhibition, active compounds read high
Procedure, shortened: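 Growth of the mutant yeast strain after compound exposure, expressed as inhibition relative to vehicle-only controls.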

[12] = NCI Yeast Anticancer Drug Screen. Data for the sgs1 strain (AID 173);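 also: 0% = growth of vehicle-only control cultures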; conditions: S. cerevisiae sgs1 mutant, active compounds read high
Procedure, shortened: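 Growth of a yeast strain bearing a defined genetic alteration is measured after compound treatment. Inhibition is expressed relative to vehicle-only controls.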

[13] = NCI Yeast Anticancer Drug Screen. Data for the mlh1 rad18 strain (AID 175); conditions: S. cerevisiae mlh1 rad18 strain growth inhibition, active compounds read high
Procedure, shortened: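 Read-out is yeast growth inhibition, calculated against vehicle-only controls. The compound was applied to a strain engineered with DNA damage repair alterations.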

[14] = NCI Yeast Anticancer Drug Screen. Data for the rad18 strain (AID 177); conditions: S. cerevisiae rad18 mutant growth inhibition, active compounds read high
Procedure, shortened: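 Growth of the mutant yeast strain after compound exposure, normalised to vehicle-only cultures.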

[15] = NCI Yeast Anticancer Drug Screen. Data for the CLN2oe strain (AID 163);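 also: 0% = growth of vehicle-only control cultures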; conditions: S. cerevisiae CLN2oe strain, active compounds read high
Procedure, shortened: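 Growth of a genetically modified yeast strain is measured after compound exposure and compared with cultures given vehicle alone.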

[16] = at 5.0 µM (retest, dose inferred, filed as 0.5)
[17] = at 50.0 µM (retest, dose inferred, filed as 5.0)

Measured: growth inhibition

c1ccc2c(c1)sc1c3cnccc3ccc21
active: [2]; at 33.0 µM 73% | [4]; at 33.0 µM 74% | [4]; [17] 74% | [4]; at 50.0 µM 94.3% | [4]; at 100.0 µM 73%
inactive: [1]; at 1.2 µM -1% | [1]; at 3.7 µM 14% | [1]; at 11.0 µM 23% | [1]; at 33.0 µM 22% | [1]; at 100.0 µM 23% | [2]; at 1.2 µM 36% | [2]; at 3.7 µM 46% | [2]; at 11.0 µM 55% | [2]; at 100.0 µM 65% | [3]; at 1.2 µM 1% | [3]; at 3.7 µM -1% | [3]; at 11.0 µM 0% | [3]; at 33.0 µM -3% | [3]; at 100.0 µM 3% | [4]; at 1.2 µM 12% | [4]; at 3.7 µM 36% | [4]; [16] 35% | [4]; at 11.0 µM 64% | [5]; at 1.2 µM 4% | [5]; at 3.7 µM 2% | [5]; [16] -34% | [5]; at 11.0 µM 3% | [5]; at 33.0 µM 8% | [5]; [17] -20% | [5]; at 50.0 µM 47.4% | [5]; at 100.0 µM 12% | [6]; at 1.2 µM 4% | [6]; at 3.7 µM 15% | [6]; at 11.0 µM 37% | [6]; at 33.0 µM 32% | [6]; at 100.0 µM 29% | [7]; [16] -55% | [7]; [17] -34% | [7]; at 50.0 µM 23.6% | [8]; [16] -39% | [8]; [17] -26% | [8]; at 50.0 µM 33% | [9]; at 1.2 µM 13% | [9]; at 3.7 µM 15% | [9]; [16] -35% | [9]; at 11.0 µM 24% | [9]; at 33.0 µM 34% | [9]; [17] -8% | [9]; at 50.0 µM 44.9% | [9]; at 100.0 µM 39% | [10]; at 1.2 µM 8% | [10]; at 3.7 µM 14% | [10]; at 11.0 µM 25% | [10]; at 33.0 µM 36% | [10]; at 100.0 µM 32% | [11]; at 1.2 µM -9% | [11]; at 3.7 µM -1% | [11]; at 11.0 µM 2% | [11]; at 33.0 µM 10% | [11]; at 100.0 µM 9% | [12]; at 1.2 µM -8% | [12]; at 3.7 µM -10% | [12]; at 11.0 µM 3% | [12]; at 33.0 µM 9% | [12]; at 100.0 µM 8% | [13]; [16] -171% | [13]; [17] -49% | [13]; at 50.0 µM 45.5% | [14]; at 1.2 µM -8% | [14]; at 3.7 µM 1% | [14]; at 11.0 µM -1% | [14]; at 33.0 µM -2% | [14]; at 100.0 µM 13%

OC1(c2ccccc2)CCCc2ccc(Cl)cc21 (centres undefined)
inactive: [1]; at 1.2 µM -1% | [1]; at 3.7 µM -2% | [1]; at 11.0 µM -8% | [1]; at 33.0 µM -4% | [3]; at 1.2 µM -10% | [3]; at 3.7 µM -15% | [3]; at 11.0 µM -2% | [3]; at 33.0 µM 5% | [4]; at 1.2 µM -3% | [4]; at 3.7 µM 1% | [4]; [16] 10% | [4]; at 11.0 µM -2% | [4]; at 33.0 µM 50% | [4]; [17] 28% | [4]; at 50.0 µM 57.2% | [5]; at 1.2 µM 2% | [5]; at 3.7 µM 5% | [5]; [16] 1% | [5]; at 11.0 µM 0% | [5]; at 33.0 µM 31% | [5]; [17] 11% | [5]; at 50.0 µM 50.2% | [6]; at 1.2 µM 1% | [6]; at 3.7 µM -1% | [6]; at 11.0 µM -1% | [6]; at 33.0 µM 17% | [7]; [16] -3% | [7]; [17] 4% | [7]; at 50.0 µM 56.2% | [8]; [16] 3% | [8]; [17] 13% | [8]; at 50.0 µM 11.1% | [9]; at 1.2 µM -2% | [9]; at 3.7 µM -10% | [9]; [16] -3% | [9]; at 11.0 µM -14% | [9]; at 33.0 µM -17% | [9]; [17] -13% | [9]; at 50.0 µM -16.4% | [10]; at 1.2 µM 0% | [10]; at 3.7 µM -2% | [10]; at 11.0 µM -7% | [10]; at 33.0 µM 7% | [11]; at 1.2 µM 1% | [11]; at 3.7 µM 3% | [11]; at 11.0 µM 0% | [11]; at 33.0 µM 30% | [13]; [16] 0% | [13]; [17] 39% | [13]; at 50.0 µM 53.8% | [14]; at 1.2 µM 0% | [14]; at 3.7 µM 4% | [14]; at 11.0 µM 3% | [14]; at 33.0 µM 40%
active: [1]; at 100.0 µM 98% | [3]; at 100.0 µM 99% | [4]; at 100.0 µM 99% | [5]; at 100.0 µM 99% | [6]; at 100.0 µM 99% | [9]; at 100.0 µM 98% | [10]; at 100.0 µM 99% | [11]; at 100.0 µM 99% | [14]; at 100.0 µM 99%

Cc1c(-c2ccccn2)ccc2ccccc12
inactive: [1]; at 1.2 µM -1% | [1]; at 3.7 µM 0% | [1]; at 11.0 µM -3% | [1]; at 33.0 µM -4% | [1]; at 100.0 µM 18% | [2]; at 1.2 µM -3% | [2]; at 3.7 µM 0% | [2]; at 11.0 µM 10% | [2]; at 33.0 µM 43% | [3]; at 1.2 µM 0% | [3]; at 3.7 µM -1% | [3]; at 11.0 µM -3% | [3]; at 33.0 µM 0% | [4]; at 1.2 µM 6% | [4]; at 3.7 µM 37% | [4]; [16] 1% | [4]; at 11.0 µM 44% | [4]; at 33.0 µM 15% | [4]; [17] 15% | [4]; at 50.0 µM 21.8% | [5]; at 1.2 µM -1% | [5]; at 3.7 µM 0% | [5]; [16] 1% | [5]; at 11.0 µM 1% | [5]; at 33.0 µM -1% | [5]; [17] 15% | [5]; at 50.0 µM 44.5% | [5]; at 100.0 µM 50% | [6]; at 1.2 µM 0% | [6]; at 3.7 µM 0% | [6]; at 11.0 µM 1% | [6]; at 33.0 µM 6% | [6]; at 100.0 µM 43% | [7]; [16] -2% | [7]; [17] 46% | [15]; at 1.2 µM -10% | [15]; at 3.7 µM -3% | [15]; at 11.0 µM -7% | [15]; at 33.0 µM -12% | [15]; at 100.0 µM -4% | [8]; [16] 1% | [8]; [17] 3% | [8]; at 50.0 µM 25.4% | [9]; at 1.2 µM 3% | [9]; at 3.7 µM 7% | [9]; [16] 18% | [9]; at 11.0 µM 24% | [10]; at 1.2 µM -2% | [10]; at 3.7 µM 7% | [10]; at 11.0 µM -4% | [10]; at 33.0 µM -3% | [10]; at 100.0 µM 43% | [11]; at 1.2 µM 0% | [11]; at 3.7 µM -1% | [11]; at 11.0 µM -76% | [11]; at 33.0 µM 0% | [11]; at 100.0 µM 39% | [12]; at 1.2 µM -2% | [12]; at 3.7 µM -1% | [12]; at 11.0 µM 1% | [12]; at 33.0 µM 24% | [13]; [16] -1% | [13]; [17] 20% | [13]; at 50.0 µM 59.8% | [14]; at 1.2 µM -1% | [14]; at 3.7 µM 2% | [14]; at 11.0 µM 6% | [14]; at 33.0 µM 13% | [14]; at 100.0 µM 67%
active: [2]; at 100.0 µM 71% | [3]; at 100.0 µM 88% | [4]; at 100.0 µM 73% | [7]; at 50.0 µM 80.8% | [9]; at 33.0 µM 70% | [9]; [17] 90% | [9]; at 50.0 µM 94.2% | [9]; at 100.0 µM 96% | [12]; at 100.0 µM 83%
